In PubChem BioAssay (EPA / NIEHS):
Active and inactive are the calls of the source. Rule for the calls: active = hit-call score of the fitted dose curve at least 0.9, where 1 is the maximum; inactive = score below 0.9.

These compounds were tested on MYC, MYC (gene 4609) (assay: LTEA_HepaRG_MYC: Life Technologies and Expression Analysis (LTEA) Assay for MYC using HepaRG (AID 2283518)). Settings: mRNA level, 48 h; actives raise or lower the signal.
In short: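 Expression changes were scored by TaqMan qRT-PCR with ACTB, GAPDH and POLR2A normalization. Cultures in serum-free induction medium received duplicate 8-point concentration series, highest 100 uM, for 48 h; DMSO (0.5%) served as baseline.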

| Compound | AC50 | outcome |
| --- | --- | --- |
| CCOc1cc(C(C)(C)C)ccc1C1COC(c2c(F)cccc2F)=N1 (centres undefined) | 33 µM (active) | – |
| COC(=O)N(C(=O)N1CO[C@@]2(C(=O)OC)Cc3cc(Cl)ccc3C2=N1)c1ccc(OC(F)(F)F)cc1 | – | inactive |
| CC(C)N1C(=O)c2ccccc2NS1(=O)=O | – | inactive |
| CCCC(=NOCC)C1=C(O)CC(CC(C)SCC)CC1=O (centres undefined) | – | inactive |
| C=CCOC(=O)C(C)(C)OC(=O)c1cc(-n2c(=O)cc(C(F)(F)F)n(C)c2=O)ccc1Cl | – | inactive |
| CC(C)Oc1cccc(NC(=O)c2ccccc2C(F)(F)F)c1 | – | inactive |
| CC(C)NC(=O)N1CC(=O)N(c2cc(Cl)cc(Cl)c2)C1=O | 13.2 µM (active) | – |
| CC(C)(C)C(=O)C(Oc1ccc(Cl)cc1)n1cncn1 (centres undefined) | – | inactive |
| CC1(C)CCC(=Cc2ccc(Cl)cc2)C1(O)Cn1cncn1 (centres undefined) | – | inactive |
| COCC(=O)N(c1c(C)cccc1C)C(C)C(=O)OC (centres undefined) | – | inactive |
| CCOc1nc(F)cc2nc(S(=O)(=O)Nc3c(Cl)cccc3Cl)nn12 | – | inactive |
| COP(=O)(OC)O/C(C)=C/C(=O)N(C)C | – | inactive |
| CC(C)N1C(=O)N(c2ccccc2)CSC1=NC(C)(C)C | 72.2 µM (active) | – |

Each compound was assayed on matrix metalloproteinase-3 (MMP3), MMP3 (gene 4314) (assay: LTEA_HepaRG_MMP3: Life Technologies and Expression Analysis (LTEA) Assay for matrix metalloproteinase-3 (MMP3) using HepaRG (AID 2283519)). Settings: mRNA level, 48 h; actives raise or lower the signal.
In short: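 HepaRG cells (~100,000/well) in serum-free induction medium were dosed in duplicate for 48 h with an 8-point half-log series from 100 uM, 0.5% DMSO. MMP3 mRNA was quantified by Fluidigm TaqMan qRT-PCR, normalized to three housekeeping genes.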

| Compound | outcome | AC50 |
| --- | --- | --- |
| COCC(C)N(C(=O)CCl)c1c(C)csc1C (centres undefined) | inactive | – |
| COC(=O)c1c(C(F)F)nc(C(F)(F)F)c(C2=NCCS2)c1CC(C)C | inactive | – |
| Cn1c(-c2ccccc2)cc(-c2ccccc2)[n+]1C | – | 88.9 µM (active) |
| COC(=O)NS(=O)(=O)c1ccc(N)cc1 | inactive | – |
| CC(C)Nc1nc(Cl)nc(NC(C)C)n1 | inactive | – |
| COC(=O)NC(=S)Nc1ccccc1NC(=S)NC(=O)OC | inactive | – |
| Clc1cccc(C(Cl)(Cl)Cl)n1 | inactive | – |
| COP(=S)(OC)Oc1ccc([N+](=O)[O-])c(C)c1 | inactive | – |
| CCOP(=S)(OCC)Oc1nc(Cl)n(C(C)C)n1 | inactive | – |
| COc1cc(Cl)c(OC)cc1Cl | inactive | – |
| CCCCC(O)(Cn1cncn1)c1ccc(Cl)cc1Cl (centres undefined) | – | 92.3 µM (active) |
| CNC(=O)N(C)c1nnc(C(C)(C)C)s1 | inactive | – |
| O=C(Nc1ccccc1-c1ccc(Cl)cc1)c1cccnc1Cl | inactive | – |
| CCNC(=O)NC(=O)C(C#N)=NOC | inactive | – |
| CCN(CC)C(=O)C(C)Oc1cccc2ccccc12 (centres undefined) | – | 76.2 µM (active) |
| CC1(C)CON(Cc2ccccc2Cl)C1=O | inactive | – |
| CCOc1nc(C(Cl)(Cl)Cl)ns1 | – | 2.93 µM (active) |
| CN=C=S | inactive | – |

| Compound | outcome | AC50 |
| --- | --- | --- |
| C=C(C)CN(CC)c1c([N+](=O)[O-])cc(C(F)(F)F)cc1[N+](=O)[O-] | inactive | – |
| Nc1c(Cl)c(Cl)nc(C(=O)O)c1Cl | inactive | – |
| CC1(C)C(C=C(Cl)Cl)C1C(=O)OC(C#N)c1cccc(Oc2ccccc2)c1 (centres undefined) | inactive | – |
| Cc1cnc(C2=NC(C)(C(C)C)C(=O)N2)c(C(=O)O)c1 (centres undefined) | inactive | – |
| CSC(=O)c1c(C(F)F)nc(C(F)(F)F)c(C(=O)SC)c1CC(C)C | inactive | – |
| CCOc1cc(C(C)(C)C)ccc1C1COC(c2c(F)cccc2F)=N1 (centres undefined) | inactive | – |
| COC(=O)N(C(=O)N1CO[C@@]2(C(=O)OC)Cc3cc(Cl)ccc3C2=N1)c1ccc(OC(F)(F)F)cc1 | inactive | – |
| CC(C)N1C(=O)c2ccccc2NS1(=O)=O | inactive | – |
| CCCC(=NOCC)C1=C(O)CC(CC(C)SCC)CC1=O (centres undefined) | inactive | – |
| C=CCOC(=O)C(C)(C)OC(=O)c1cc(-n2c(=O)cc(C(F)(F)F)n(C)c2=O)ccc1Cl | inactive | – |
| CC(C)Oc1cccc(NC(=O)c2ccccc2C(F)(F)F)c1 | inactive | – |
| CC(C)NC(=O)N1CC(=O)N(c2cc(Cl)cc(Cl)c2)C1=O | inactive | – |
| CC(C)(C)C(=O)C(Oc1ccc(Cl)cc1)n1cncn1 (centres undefined) | inactive | – |
| CC1(C)CCC(=Cc2ccc(Cl)cc2)C1(O)Cn1cncn1 (centres undefined) | inactive | – |
| COCC(=O)N(c1c(C)cccc1C)C(C)C(=O)OC (centres undefined) | inactive | – |
| CCOc1nc(F)cc2nc(S(=O)(=O)Nc3c(Cl)cccc3Cl)nn12 | – | 50 µM (active) |
| COP(=O)(OC)O/C(C)=C/C(=O)N(C)C | inactive | – |
| CC(C)N1C(=O)N(c2ccccc2)CSC1=NC(C)(C)C | – | 26.4 µM (active) |
